The list is not random: actives were taken first. Their share in the collection is about 0.43%.
aGlu spleen mod = inhibitors or activators of human alpha-glucosidase in spleen homogenate. human spleen homogenate, 4-MU-alpha-glucoside fluorescence. Potency, µM (top dose mostly 79.9 µM), without a hit: at the highest dose activity change, negative = inhibition, hits mostly inhibitors. AID 2112. P10253. hit rate 0.006% among 240,000;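 also: potency is read from the fitted curve at half-maximal effect; 0% = enzyme with vehicle and -100% = no enzyme basal signal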
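Human spleen homogenate (1 ug) incubated with compounds and 1 mM 4-methylumbelliferyl-alpha-D-glucopyranoside in pH 5.0 citrate/phosphate buffer, 37 C, 40 min. Stopped at pH 10; 4-MU fluorescence (Ex 365/Em 440 nm); AC50 by Hill fit.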
N370S GC mod = inhibits or activates N370S mutant glucocerebrosidase; P04062; N370S GC spleen homogenate, 4MU-glucoside fluorescence; Potency, µM (doses to about 59.4 µM), inactives show at the top dose activity change, negative = inhibition, hits mostly inhibitors; hit rate 0.092% among 330,000; AID 2101;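 also: potency is read from the fitted curve at half-maximal effect; 0% = full enzyme activity and -100% = no enzyme basal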
GAA inh = alpha-glucosidase (human) inhibition. P10253. purified human GAA, 4-MU-alpha-glucoside fluorescence. Potency, µM (doses to about 76.9 µM), inactives show at the highest dose activity change, negative = inhibition, actives largely listed as inhibitors. hit rate 0.005% among 200,000. AID 1466;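 also: potency is read from the fitted curve at half-maximal effect; plate controls were uninhibited enzyme wells for no effect and no-enzyme background for full effect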
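Fluorogenic assay: 4 nM human alpha-glucosidase with 400 uM 4-methylumbelliferyl-alpha-D-pyranoside in 50 mM citrate/phosphate, 0.005% Tween-20, pH 5.0, 20 min at room temperature. Compounds tested up to 77 uM; AC50 from Hill fits.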
GAA glycogen = alters human alpha-glucosidase cleavage of glycogen | hit rate 0.38% among 300,000 | Potency, µM (doses to about 76.4 µM), inactives show at the highest dose activity change, negative = inhibition, hits mostly inhibitors | AID 2100 | recombinant GAA, glycogen substrate, Amplex Red glucose oxidase fluorescence | P10253;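 also: potency is read from the fitted curve at half-maximal effect; 0% = full enzyme reaction and -100% = no-enzyme basal signal; the screen sought inhibitors and activators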
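Recombinant human alpha-glucosidase (4 nM final) hydrolysed bovine liver glycogen (30 ug) for 40 min at 37 C in pH 5.0 citrate/phosphate with 0.01% Tween-20. Released glucose detected by glucose oxidase/Amplex Red, Ex 573/Em 610 nm. Compounds up to 77 uM; AC50 from Hill fits.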
GLA spleen mod = alpha-galactosidase A (human) modulation | hit rate 0.008% among 240,000 | AID 2107 | Potency, µM (top dose mostly 80 µM), without a hit: top-dose activity change, negative = inhibition, most hits filed as inhibitors | P06280 | human spleen homogenate, 4MU-alpha-Gal fluorescence, 40 min;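 also: potency is read from the fitted curve at half-maximal effect; 0% = enzyme with vehicle and -100% = no enzyme basal signal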
Target sequence (P06280 32-429 limits assumed): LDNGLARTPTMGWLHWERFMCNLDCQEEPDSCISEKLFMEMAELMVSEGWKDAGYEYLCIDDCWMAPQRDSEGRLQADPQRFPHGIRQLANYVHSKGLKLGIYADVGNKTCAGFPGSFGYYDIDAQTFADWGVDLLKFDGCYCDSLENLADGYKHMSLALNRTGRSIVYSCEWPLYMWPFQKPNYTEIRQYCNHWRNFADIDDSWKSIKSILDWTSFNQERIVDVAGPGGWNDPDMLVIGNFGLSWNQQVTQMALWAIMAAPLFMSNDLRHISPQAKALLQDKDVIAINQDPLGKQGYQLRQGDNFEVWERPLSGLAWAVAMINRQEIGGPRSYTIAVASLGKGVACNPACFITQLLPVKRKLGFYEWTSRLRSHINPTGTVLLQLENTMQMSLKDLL
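Fluorogenic readout (Ex 365/Em 440 nm) of 4-methylumbelliferone released from 1 mM 4-MU-alpha-galactoside by spleen homogenate, 40 min at 37C, pH 5.0. Data normalized to no-enzyme and enzyme controls; Hill-equation AC50 from compound titrations.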
GLA inh pH 4.5 = inhibitors of human alpha-galactosidase A at pH 4.5. P06280. purified enzyme, 4-MU-alpha-Gal fluorescence, pH 4.5. activity change, negative = inhibition, % at 105 µM. 230,000 tested, under 10 active. AID 1467;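 also: 0% = full activity with enzyme and -100% = basal without enzyme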
Starred values were filed as active, the others as inactive; ? = inconclusive; · = no result given; ! = not active in a repeat; [ ] = another dose, or the depositor's remark. Calls follow the shape of the dose curve; as a rule, active = well fitted curve in the direction sought with a large enough effect; inconclusive = small, poorly fitted or top-dose-only effect, or another doubt; inactive = no such curve, though single readings can be large; an effect the other way counts as inactive or inconclusive.

SMILES	aGlu spleen mod	N370S GC mod	GAA inh	GAA glycogen	GLA spleen mod	GLA inh pH 4.5
Nc1ccc2nc(N3CCOCC3)sc2c1	2%	0%	-3%	6.3µM*	1%	-6
COc1ccccc1N1CCN(/N=C/c2ccc(O)c(O)c2)CC1	-5%	-16%	10%	2.8µM*	-7%	7
COc1ccc(S(=O)(=O)Nc2cc(C(C)C)c(O)cc2C)cc1	-2%	0%	-9%	20µM*	-1%	-6
CC(C)c1onc(-c2c(Cl)cccc2Cl)c1COc1ccc(/C=C/c2cccc(C(=O)O)c2)c(Cl)c1	7%	10%	·	·	11%	·
O=C1C=C(NCc2ccccc2)c2ccccc2C1=O	11%	-20%	2%	10%	10%	-2
CCOc1ccc(Nc2oc(-c3ccco3)nc2C#N)cc1	-7%	-2%	-3%	35µM*	-3%	-4
Cn1c(-c2ccc3c(c2)OCO3)cnc1NCc1ccc(Cl)cc1	-23%	6%	1%	?	-3%	-8
Cc1ccc(S(=O)(=O)NC(=O)Nc2c(C)n(C)n(-c3ccccc3)c2=O)cc1	-9%	4%	-1%	16µM*	-8%	-2
O=C(NNC(=O)c1cc(O)c(O)c(O)c1)NC1CCCCC1	-10%	4%	-6%	7.9µM*	-2%	10
CC[C@H](C)[C@H](NC(=O)[C@H](Cc1ccc(O)cc1)NC(=O)[C@H](Cc1cnc[nH]1)NC(=O)[C@H](CCCNC(=N)N)NC(=O)[C@H](CC(C)C)NC(=O)[C@H](C)NC(=O)[C@H](CO)NC(=O)[C@H](Cc1ccc(O)cc1)NC(=O)[C@H](Cc1ccc(O)cc1)NC(=O)[C@H](CCCNC(=N)N)NC(=O)[C@H](C)NC(=O)[C@H](CCSC)NC(=O)[C@H](CC(=O)O)NC(=O)[C@H](CCC(=O)O)NC(=O)[C@H](C)NC(=O)[C@@H]1CCCN1C(=O)[C@H](C)NC(=O)[C@H](CC(=O)O)NC(=O)[C@H](CCC(=O)O)NC(=O)CNC(=O)[C@@H]1CCCN1C(=O)[C@H](CC(N)=O)NC(=O)[C@H](CC(=O)O)NC(=O)[C@@H]1CCCN1C(=O)[C@H](CCCCN)NC(=O)[C@H](CO)NC(=O)[C@@H]1CCCN1C(=O)[C@@H](N)Cc1ccc(O)cc1)C(=O)N[C@@H](CC(N)=O)C(=O)N[C@@H](CC(C)C)C(=O)N[C@@H](CC(C)C)C(=O)N[C@H](C(=O)N[C@@H](CCCNC(=N)N)C(=O)N1CCC[C@H]1C(=O)N[C@@H](CCCNC(=N)N)C(=O)N[C@@H](Cc1ccc(O)cc1)C(N)=O)[C@@H](C)O	2%	2%	·	·	2%	·
Cc1cc(=O)[nH]c(N/N=C/c2c[nH]c3ccccc23)n1	0%	-1%	-19%	-26%	-1%	1
Cc1ccc(S(=O)(=O)Nc2cc(Cl)c(O)cc2C)cc1	7%	4%	-10%	22µM*	-2%	-4
O=C(Nc1cccc(C(F)(F)F)c1)Nc1cc(Cl)ccc1C(=O)O	-1%	0%	·	·	4%	·
COc1cc(CNc2ccc3[nH]c(=O)[nH]c3c2)cc(Cl)c1OCc1ccccc1F	·	·	·	-29%[76.3 µM]	·	·
Cc1ccc(N2C(=O)C(Cl)=C(Nc3c(C)n(C)n(-c4ccccc4)c3=O)C2=O)cc1	-9%	-20%	-5%	25µM*	-20%	1
O=C1NCCCC2c3c(cc(Br)c(O)c3Br)OC12N1CCOCC1 (stereo not drawn)	-1%	-8%	-1%	-14%	9%	7
COC(=O)c1cc(NCc2ccc3c(c2)OCO3)ccc1N1CCOCC1	-5%	1%	-7%	?	4%	-2
Cc1ccc(CNc2ccc(N3CCOCC3)cc2)cc1	·	-18%	·	6.3µM*	·	·
COc1ccc(C2=Nn3c(nnc3-c3ccc(OC)c(OC)c3)SC2)c(OC)c1	-12%	10%	·	·	8%	·
CCNc1ccc(S(=O)(=O)N(C)C)cc1NCC(=O)Nc1ccccc1F	-1%	10µM*	?	?	-6%	-8
C=CCNC(=S)NNc1nc(Nc2ccccc2)nc(N2CCCCC2)n1	-9%	10%	8%	16µM*	-25%	-9
COc1ccc(OC)c(NC(=O)Nc2ccccc2C)c1	3%	2%	?	2%	4%	0
CCOC(=O)CNc1c(-c2ccc(OC)cc2)nc2ccc(Cl)cn12	-2%	?	2%	?	1%	-2
CCOC(=O)C1=C(C)N=C2c3ccccc3C(=O)C2C1c1ccc(Cl)cc1 (stereo not drawn)	-10%	-5%[12.8 µM]	-3%	-29%	-2%	1
COc1cccc(CNS(=O)(=O)c2ccc(S(=O)(=O)N3CCCC3)cc2)c1	1%	7%	1%	5µM*	2%	-13
SMILES	aGlu spleen mod	N370S GC mod	GAA inh	GAA glycogen	GLA spleen mod	GLA inh pH 4.5
Cc1ccc(C(=O)NNc2cc(N3CCCC3)nc(N3CCCC3)n2)cc1	0%	-1%	6%	28µM*	11%	6
CC(C)C[C@H](NC(=O)[C@@H](N)Cc1ccccc1)C(=O)N[C@@H](Cc1ccccc1)C(=O)N[C@@H](CCC(N)=O)C(=O)N1CCC[C@H]1C(=O)N[C@@H](CCC(N)=O)C(=O)N[C@@H](CCCN=C(N)N)C(=O)N[C@@H](Cc1ccccc1)C(N)=O	-3%	-2%	·	·	-3%	·
CC(CCc1ccccc1)NC(=O)CN1CCN(Cc2ccccc2)C1=O (stereo not drawn)	-3%	6%	5%	12%	-8%	-6
C=CC[n+]1c(-c2ccccc2)csc1NC(C)(C)C	-9%	-2%	-3%	7%	-7%	-8
Cc1[nH]c2ccccc2c1/C=N/NC(=S)NC(C)C	4%	?	2%	7.9µM*	6%	-17
CCCNC(=S)Nc1ccc(Nc2ccccc2)cc1	4%	3%	-2%	16µM*	7%	-8
CC(=O)Nc1ccc(S(=O)(=O)Nc2nc3ccccc3nc2Nc2ccc(O)cc2)cc1	4%	-24%	·	18µM*	6%	-6
C[C@H]1O[C@@H](n2cnc3c(N)ncnc32)C[C@@H]1OP(=O)(O)OP(=O)(O)OP(=O)(O)O	4%	-4%	·	·	6%	·
O=C1CC(Nc2ccc(N3CCOCC3)cc2)C(=O)N1C1CCCCC1 (stereo not drawn)	-1%	-4%	0%	13µM*	9%	1
COc1cc(/C=N/NC(=O)C(=O)/C=C2\NC(C)(C)Cc3ccccc32)ccc1O	12%	3%	·	35µM*	-11%	-29
COc1ccc(C(=O)COC(=O)CN2CC(=O)Oc3ccccc32)cc1Br	-4%	-2%	6%	3.1µM*	-3%	3
O=c1c(-c2ccc(O)cc2)coc2cc(O)cc(O)c12	-7%	16µM*!	·	-3%	7%	-8
C=C1C(=O)OC(CCCCCCCC)C1C(=O)O (stereo not drawn)	3%	-6%	·	·	3%	·
Cc1cc(=O)[nH]c2ccc(S(=O)(=O)Nc3ccccc3)cc12	·	0%	·	0%[76.3 µM]	·	·
Cc1ccc2[nH]c(=O)c(-c3nc4cc(C)ccn4c3NCc3ccco3)cc2c1	6%	-11%	?	9.9µM*	-2%	-11
COc1ccc(S(=O)(=O)Nc2cc(C)c(O)cc2C(C)C)cc1	-4%	3%	-1%	?	-3%	-3
Cc1c(NC(C)C)c(=O)n(-c2ccccc2)n1C	-7%	-1%	·	·	2%	-13

High-throughput results deposited in PubChem by National Center for Advancing Translational Sciences (NCATS).
